This passage reports Potency results from PubChem BioAssay (NCATS).

Holding throughout (test): qHTS profiling for inhibitors of Plasmodium falciparum proliferation (AID 504749); also: nearly all actives have a fitted effect of over 60% in size
Common to all, as to conditions: P. falciparum in erythrocytes, SYBR Green DNA, 72 h; series mostly up to 28.7 µM

For experiment [1], the system named is CP265. The essentials:
(§1)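 Parasite proliferation within erythrocytes, 72 h exposure. Endpoint: SYBR Green I fluorescence after overnight lysis at room temperature. Controls: 0.29 uM artemisinin, DMSO.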

In experiment [2] the test system is CP266. The essentials: as §1
Experiment [3] concerns CP268. The essentials:
as §1

Experiment [4] relates to CP269. The essentials: as §1
The test system of experiment [5] is CP286. In a few lines:
as §1

Experiment [6] concerns CP291. In a few lines: as §1
The subject of experiment [7] is CP305. The essentials: as §1
Experiment [8] has as its system CP315. The essentials: as §1
Experiment [9] relates to CP325. In a few lines:
as §1

In experiment [10] the test system is CP329. The essentials: as §1
Experiment [11] relates to CP335. The essentials: as §1
The subject of experiment [12] is DFO2036. In a few lines: as §1
For experiment [13], the system named is DIV14. In a few lines:
as §1

The test system of experiment [14] is DIV17. The essentials:
as §1

Experiment [15] deals with DIV30. In a few lines:
as §1

The test system of experiment [16] is Dd2. The essentials: as §1
Experiment [17] has as its system ECU. In a few lines: as §1
In experiment [18] the test system is FAB9. The essentials: as §1
For experiment [19], the system named is GB4. In a few lines: as §1
The subject of experiment [20] is CP297. In a few lines:
as §1

Inconclusive results are not listed. Calls of active or inactive are those of the source. Calls follow the shape of the dose curve; as a rule, active = well fitted inhibition curve with a large enough effect; inconclusive = small, poorly fitted or top-dose-only effect; inactive = flat fitted curve, though single readings scatter.
Potency is read from the fitted curve at half-maximal effect.

For the compound `CCN(CC)CCNC(=O)c1cc(Br)c(N)cc1OC`, the Potency result in [1], in [2], in experiment [3], in experiment [4], in experiment [5] and in experiment [6] was “inactive” in each case. The Potency result in experiment [7], in experiment [8], in experiment [9], in experiment [10], in experiment [11] and in experiment [12] was “inactive” in each case. For the same compound, the Potency entry in experiment [13], in experiment [14], in experiment [15], in experiment [16], in experiment [17] and in experiment [18] was “inactive” each time. Also, in [19], the Potency entry was “inactive”.
In the case of `CCC(CC)(CC(=O)Nc1cccc(/C=C/c2nc(C3CCC3)cs2)c1)C(=O)O`, the Potency entry in experiment [1], in [2], in [3], in [4], in [5] and in experiment [6] was “inactive” each time. For the same compound, the Potency result in experiment [20], in [7], in [8], in experiment [9], in experiment [10] and in experiment [11] was “inactive” throughout. Moreover, the Potency entry in experiment [12], in experiment [13], in experiment [15], in experiment [16], in experiment [17] and in experiment [18] was “inactive” each time. Further, the Potency result in experiment [19] is “inactive”.
Turning to `C/C=C/C=N/NC(=O)c1ccncc1`, the Potency result in experiment [1], in experiment [2], in [3], in [4], in experiment [5] and in [6] was “inactive” each time. Also, the Potency result in [7], in [8], in experiment [9], in experiment [10], in [11] and in [12] was “inactive” in each case. The Potency entry in experiment [13], in experiment [14], in experiment [15], in experiment [16], in [17] and in experiment [18] was “inactive” each time. Also, in [19], the Potency entry was “inactive”.
For `CCc1ccc(C(=O)C(C)CN2CCCCC2)cc1` (stereo unspecified), the Potency result in [1], in experiment [2], in experiment [3], in [4], in experiment [5] and in [6] was “inactive” throughout. Further, the Potency entry in experiment [20], in experiment [7], in experiment [8], in experiment [9], in experiment [10] and in [11] was “inactive” throughout. Further, the Potency result in experiment [12], in experiment [13], in experiment [15], in experiment [16], in experiment [17] and in [18] was “inactive” each time. In addition, the Potency entry in experiment [19] was “inactive”.
As for `CCOC(=O)Nc1ccc2c(c1)N(C(=O)CCN1CCOCC1)c1ccccc1S2`, the Potency result in experiment [1], in [2], in [3], in experiment [4], in experiment [5] and in [6] was “inactive” each time. For the same compound, the Potency entry in [20], in experiment [7], in experiment [9], in experiment [10], in experiment [11] and in experiment [12] was “inactive” throughout. Besides, the Potency result in experiment [13], in [15], in experiment [16], in experiment [17], in experiment [18] and in experiment [19] was “inactive” in each case.
Take `OC[C@H]1O[C@@H]2O[C@H]3[C@H](O)[C@@H](O)[C@@H](O[C@H]4[C@H](O)[C@@H](O)[C@@H](O[C@H]5[C@H](O)[C@@H](O)[C@@H](O[C@H]6[C@H](O)[C@@H](O)[C@@H](O[C@H]7[C@H](O)[C@@H](O)[C@@H](O[C@H]8[C@H](O)[C@@H](O)[C@@H](O[C@H]1[C@H](O)[C@H]2O)O[C@@H]8CO)O[C@@H]7CO)O[C@@H]6CO)O[C@@H]5CO)O[C@@H]4CO)O[C@@H]3CO`: the Potency entry in [1], in experiment [2], in [3], in [4], in experiment [5] and in [6] was “inactive” each time. Further, the Potency result in experiment [7], in experiment [8], in experiment [9], in experiment [10], in experiment [11] and in experiment [12] was “inactive” throughout. For the same compound, the Potency entry in experiment [13], in experiment [15], in experiment [16], in [17], in experiment [18] and in experiment [19] was “inactive” in each case.
For the compound `CNCCc1ccccn1`, the Potency result in experiment [1], in experiment [2], in [3], in experiment [4], in experiment [5] and in experiment [6] was “inactive” in each case. Further, the Potency entry in [7], in experiment [8], in experiment [9], in experiment [10], in experiment [11] and in experiment [12] was “inactive” throughout. For the same compound, the Potency result in [13], in experiment [14], in [15], in experiment [16], in experiment [17] and in experiment [18] was “inactive” in each case. Besides, the Potency entry in experiment [19] is “inactive”.
As to `C[N+]1(CC2COC(c3ccccc3)(C3CCCCC3)O2)CCCCC1` (stereo unspecified), the Potency is 10 µM (active) in experiment [1]; 8.49 µM (active) in experiment [2]; 7.57 µM (active) in experiment [3]; 4.78 µM (active) in [4]; 5.01 µM (active) in [5]; 4.78 µM (active) in experiment [6]. Moreover, the Potency in experiment [20] is 6.01 µM (active); in experiment [7], 4.78 µM (active); in [8], 6.01 µM (active); in [9] it was 6.75 µM (active); in experiment [12], 7.94 µM (active); in [13] it was 6.01 µM (active). The Potency in [14] was 6.01 µM (active); in [15] it was 6.75 µM (active); in [16], 7.08 µM (active); in experiment [17] it was 4.47 µM (active); in experiment [18] it was 3.16 µM (active); in experiment [19] it was 3.38 µM (active).
Turning to `CC(C)[N+](C)(C)CC(O)COc1cccc2ccccc12` (stereo unspecified), the Potency result in [1], in [3], in experiment [10], in experiment [13] and in experiment [15] was “inactive” throughout. For the same compound, the results for the Potency in experiment [11] and in experiment [18] were 9.53 µM (active) and 7.94 µM (active), respectively.
